Test results: PubChem BioAssay AID1259313 (Sanford-Burnham Center for Chemical Genomics, 2017)
In all, about 340,000 compounds went through this assay and about 8,500 (2.5%) were called active.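 The calls were made as follows: active = melting temperature shift of at least 10% of the positive control shift, at one fixed dose; inactive = the rest.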 What follows is part of a selection rich in actives, with near analogues and random picks from the rest.

The compounds below were run on Glutamate receptor ionotropic, NMDA 3A (GRIN3A) ligand-binding domain (assay: NR3A LBD thermal stabilization by compounds – biophysical, differential scanning fluorimetry, uHTS, primary screen (AID 1259313)). Settings: at 25 µM, hits give high values, 0% = protein alone, 100% = glycine-bound protein.

Row | Structure (SMILES) | Tm shift relative to glycine control
1 | CC(=O)N1CCN(CC(=O)Nc2ccc(SC(F)F)cc2)CC1 | -2.44% (inactive)
2 | O=C(C1CCCN(S(=O)(=O)c2ccccc2)C1)N1CCN(c2ccc(F)cc2)CC1 (stereo not given) | -0.26% (inactive)
3 | COc1ccc(Cl)cc1NS(=O)(=O)c1cccc(C(=O)NC2CCC(O)CC2)c1 (stereo not given) | 0.97% (inactive)
4 | O=C(CN1CCOc2ccccc21)N1CCC(Cc2ccccc2)CC1 | -1.44% (inactive)
5 | CCOC(=O)c1sc(-c2cccc([N+](=O)[O-])c2)cc1N | 20.4% (active)
6 | CC(C)OCCCNC(=O)C1CC(=O)N(C2CCCCCCC2)C1 (stereo not given) | 2.24% (inactive)
7 | Cc1csc(NC(=S)Nc2cccc(Cl)c2)n1 | 16.9% (active)
8 | CC(C)(Oc1ccc(Cl)cc1)C(=O)OCC(=O)NCCc1ccc(S(N)(=O)=O)cc1 | -1.31% (inactive)
9 | CCN(CC)c1ccc(C(=O)NNC(=O)CCc2nc3ccccc3c(=O)[nH]2)cc1 | -0.56% (inactive)
10 | O=C(NNC(=O)c1ccc(-n2cncn2)c([N+](=O)[O-])c1)c1ccccc1 | 3.86% (inactive)
11 | COc1ccc(C(=O)C2CCCN(Cc3cccn3-c3ccccn3)C2)c(C)c1 (stereo not given) | 0% (inactive)
12 | Cc1cc(=O)oc2cc(OCC3CC(c4ccccc4Cl)=NO3)ccc12 (stereo not given) | 11.5% (active)
13 | O=C(/C=C/c1cn(-c2ccccc2)nc1-c1ccc2c(c1)OCCO2)NCCCN1CCOCC1 | -0.74% (inactive)
14 | NC1=C([N+](=O)[O-])C(c2ccccc2)C2=C(CCCC2=O)O1 (stereo not given) | -0.34% (inactive)
15 | CCOc1cc(/C=C(/C#N)c2ccc(Cl)cc2)cc(Cl)c1OCC(=O)O | -1.37% (inactive)
16 | O=C(/C=C/c1ccccc1Cl)Nc1ccc(S(=O)(=O)Nc2ncccn2)cc1 | 3.4% (inactive)
17 | CC12CCC(C(=O)N(NC(=O)c3ccccc3O)C1=O)C2(C)C (stereo not given) | 2.74% (inactive)
18 | Cc1cccc(OCc2nnc(SCn3nnc4ccccc4c3=O)o2)c1 | -0.61% (inactive)
19 | COc1ccc(/C=N/N=C/c2c[nH]c(=O)c(C#N)c2Nc2ccccc2)cc1 | 35.8% (active)
20 | COc1ccc(-c2nn(-c3ccccc3)cc2/C=C2/SC(=S)N(CCCC(=O)O)C2=O)c(C)c1 | 12.5% (active)
21 | O=C1/C(=C\c2ccc(O)cc2)CCC1CNc1ccc(Cl)cc1 (stereo not given) | 21.3% (active)
22 | CCC(=O)c1cn(CCOc2ccccc2OC)c2ccccc12 | 2.85% (inactive)
23 | CC(C)(C)OC(=O)N1CCC(C(=O)NNC(=O)c2ccc(Cl)cc2Cl)CC1 | -2.13% (inactive)

Row | Structure (SMILES) | Tm shift relative to glycine control
24 | Cc1nn(Cc2ccccc2)c(C)c1CNC(=O)c1ccc(F)c(S(=O)(=O)N2CCOCC2)c1 | 0.42% (inactive)
25 | Cc1ccc(-c2nn(-c3ccccc3)cc2C(=O)NCCCN2CCCC2=O)cc1 | -0.51% (inactive)
26 | Cc1ccc(/C=N/NC(=O)CN2CCN(Cc3ccccc3)CC2)s1 | -1.47% (inactive)
27 | Cc1ccc(NC(=O)Cn2cnc3c(OCc4ccccc4)ncnc32)cc1C | -1.41% (inactive)
28 | CCOC(=O)N1CCN(C(=O)C(=O)Nc2sc3c(c2C#N)CC(C)(C)OC3)CC1 | -1.52% (inactive)
29 | COC(=O)C(C)Oc1ccc2c(c1)O/C(=C\c1cccc(Br)c1)C2=O (stereo not given) | -2.66% (inactive)
30 | Cc1ccc(CSCC(=O)N(C)CC(=O)Nc2cccc(F)c2)cc1 | -1.41% (inactive)
31 | COCCNC(=O)c1onc(CSc2cccc(C)c2)c1C(=O)O | 18.5% (active)
32 | CC(NC(=O)c1cc(=O)[nH]c2ccccc12)c1ccc(F)cc1F (stereo not given) | -1.44% (inactive)
33 | Cc1cc(Nc2cccc(C)c2C)n2ncnc2n1 | 1.12% (inactive)
34 | C=C(C)CNC(=S)/N=c1\scc(C)n1CC | 0.78% (inactive)
35 | N#CCCN(CCC#N)c1nnc(-c2ccccc2)s1 | 2.17% (inactive)
36 | CCCN(CCC)c1c([N+](=O)[O-])c(=O)oc2ccccc12 | -4.15% (inactive)
37 | CC[C@]12c3[nH]c4cc(CCC(=O)N(C)C)ccc4c3CCN1C(=O)[C@@H](CC(=O)NCC13CC4CC(CC(C4)C1)C3)C[C@@H]2C(=O)N1CCN(C(=O)C2CC2)CC1 | -2.56% (inactive)
38 | Cc1ccc(S(=O)(=O)NC2(C(F)(F)F)NC(=O)N(CCc3ccccc3)C2=O)cc1 (stereo not given) | -0.75% (inactive)
39 | COC(=O)c1cccc(-n2[nH]nnc2=S)c1 | -0.34% (inactive)
40 | CN(C)c1ccc(C2Nc3ccccc3C(=O)N2NS(=O)(=O)c2ccccc2)cc1 (stereo not given) | 0.59% (inactive)
41 | CC(C)N1CCC(=NNc2ccc([N+](=O)[O-])cc2S(=O)(=O)N2CCOCC2)CC1 | 0.15% (inactive)
42 | O=C(Cc1ccc(Cl)cc1)c1ccccc1 | -0.17% (inactive)
43 | O=C(/C=C/c1ccc([N+](=O)[O-])o1)NNC(=O)c1ccc(F)cc1 | -1.3% (inactive)
44 | COc1ccc(/C(C)=N\NC(=O)c2ccc(-c3ccccc3)cc2)c(F)c1 | 19.6% (active)
45 | Cc1cccc(C)c1NC(=O)CSc1nc2c([nH]1)c(=O)n(C)c(=O)n2C | -0.47% (inactive)
46 | COc1ccc(CNC(=O)CCCn2nc(C)c([N+](=O)[O-])c2C)cc1 | 2.36% (inactive)

Row | Structure (SMILES) | Tm shift relative to glycine control
47 | COc1ccc(C(=O)N2CCC(C(=O)Nc3cccc(C)c3)CC2)cc1OC | -0.09% (inactive)
48 | CCOCCCNC(=O)Cc1cc(=O)[nH]c(=O)[nH]1 | -1.66% (inactive)
49 | Cc1ccc(-c2cccc([C@H]3[C@@H]4C=CC[C@@H](C)[C@@H]4C(=O)N3Cc3ccccc3)c2)cc1 | 15.4% (active)
50 | O=C(COC(=O)c1ccc2ncsc2c1)Nc1ccc(Cl)cc1 | -0.85% (inactive)
51 | CC(C)c1nnc(NC(=O)C2CC(=O)N(CCc3ccc(F)cc3)C2)s1 (stereo not given) | -0.27% (inactive)
52 | COc1cc(CNC2CCCCC2)c(Br)cc1OC1CCCC1 | -0.72% (inactive)
53 | O=C(COC(=O)c1cc(-c2cccs2)nn1-c1ccccc1)Nc1cc([N+](=O)[O-])ccc1Cl | -1.02% (inactive)
54 | O=C1CN(C(=O)c2cc(F)cc(F)c2)c2ccccc2N1 | -2.16% (inactive)
55 | O=C(Nc1c(Br)cc2c(c1Br)Cc1ccccc1-2)C(F)(F)F | 11.5% (active)
56 | COc1cc(OC)cc(C(=O)N[C@H](C(=O)Nc2nc3ccccc3[nH]2)C(C)C)c1 | -1.04% (inactive)
57 | O=C(COc1ccc2ccccc2c1)N1CCN(C(=O)c2cccs2)CC1 | 0.47% (inactive)
58 | COc1cc(C(=O)NCC(=O)N2CC=C(c3ccccc3)CC2)cc(OC)c1OC | 0.85% (inactive)
59 | CCC(CC)NC(=O)/C=C/c1cccc([N+](=O)[O-])c1 | -1.15% (inactive)
60 | Cc1ccc(-n2ncc3c(=O)[nH]cnc32)c(C)c1 | -2.15% (inactive)
61 | COc1cccc(CNS(=O)(=O)c2ccc3c(c2)N(C(C)=O)CCS3)c1 | 11.5% (active)
62 | Cc1ccc(Nc2nc(N)nc(CN3CCN(Cc4ccccc4)CC3)n2)cc1Cl | -0.21% (inactive)
63 | O=C(N/N=C/c1sc(N2CCCCC2)nc1-c1cccs1)c1cccnc1 | -0.4% (inactive)
64 | Cc1cc([N+](=O)[O-])ccc1NC1CCCC1 | 12.8% (active)
65 | CCS(=O)(=O)Nc1cccc(-c2cc(-c3ccccc3)c3cc(C)ccc3n2)c1 | 10.6% (active)
66 | O=C(O)CC/C(=C\c1cc2c(cc1Br)OCO2)c1nc2ccccc2s1 | -1.28% (inactive)
67 | COc1ccc(CN2CCN(Cc3ccc(OC)c(OC)c3OC)CC2)cc1 | -0.74% (inactive)
68 | CCN(CC)C(=O)Oc1ccc(OC(=O)N(CC)CC)cc1 | -0.08% (inactive)
69 | CCN(CC)S(=O)(=O)c1ccc(C(=O)N2CCN(C3=NS(=O)(=O)c4ccccc43)CC2)cc1 | 0.26% (inactive)

Row | Structure (SMILES) | Tm shift relative to glycine control
70 | CC(C(=O)NC1CCS(=O)(=O)C1)N1C(=O)/C(=C/c2ccc(Cl)cc2)SC1=S (stereo not given) | -5.79% (inactive)
71 | O=C(CCc1ccc(S(=O)(=O)N2CCOCC2)cc1)OCC(=O)c1ccc(Br)cc1 | -0.17% (inactive)
72 | CN(CC(=O)NCCc1ccc(S(N)(=O)=O)cc1)CC(=O)Nc1ccc(F)c(F)c1F | -1.98% (inactive)
73 | Cc1ccc(CN2C(=O)N/C(=C/c3cc(C)n(-c4ccccn4)c3C)C2=O)cc1 | 57.7% (active)
74 | Cc1cccc(-c2nc(Nc3ccc(O)cc3)c3ccccc3n2)c1 | 44.7% (active)
75 | FC(F)(F)Oc1ccc(NC(=S)NCc2ccccc2)cc1 | 0.09% (inactive)
76 | CCc1nonc1NC(=O)c1oc2ccc(Cl)cc2c1C | -0.44% (inactive)
77 | COc1ccc(NC(C(=O)Nc2cccc(C(C)=O)c2)c2ccccc2)cc1 (stereo not given) | -15.9% (inactive)
78 | Nc1nonc1-n1nnc(C(=O)N/N=C/c2c[nH]c3ccccc23)c1-c1ccccc1 | 31.6% (active)
79 | Cc1cccc(C(=O)Nc2ccc(C(=O)/C=C/c3cccs3)cc2)c1 | 29.2% (active)
80 | COc1ccc(-c2ccc(CCC(=O)O)n2NC(=O)c2ccc(C(C)(C)C)cc2)cc1 | -1.21% (inactive)
81 | COc1cc(C(=O)N2C(=O)c3cccc(N)c3C2=O)cc(OC)c1OC | -1.08% (inactive)
82 | CCOc1cc(/C=C/C(=O)OCC(=O)NCCN2C(=O)CSC2=O)ccc1OCC(C)C | 0.08% (inactive)
83 | CSc1nsc(NC(=O)Nc2ccccc2)n1 | 19.7% (active)
84 | O=C(Nn1cc(C(=O)N2CCN(c3ccccc3F)CC2)c2ccccc2c1=O)c1cnccn1 | -1.41% (inactive)
85 | CC(=O)Nc1ccc(C(=O)/C=C/c2ccc[nH]2)cc1 | 19.4% (active)
86 | CN(C)N=Nc1ccc2nc[nH]c2c1 | -1.21% (inactive)
87 | Cn1cc(S(=O)(=O)NC(c2ccccc2)c2ccccc2)c(=O)n(C)c1=O | -0.16% (inactive)
88 | O=C(O)c1ccccc1-c1ccccc1C(=O)Nc1ccccc1Br | -1.03% (inactive)
89 | CC(Oc1cccc(NC(=O)c2cccs2)c1)C(=O)c1ccccc1 (stereo not given) | -12.8% (inactive)
90 | COC(=O)Nc1ncc(CN2C(=O)c3ccccc3C2=O)s1 | 13.7% (active)
